MITF inh = blocks human microphthalmia-associated transcription factor | O75030 | AlphaScreen MITF homodimerization, bead proximity signal | inhibition, % at 2.6 µM | 650,000 tested, 0.91% active; in the data active = inhibition above about 50%;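 note: 0% = vehicle wells with protein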
GPR151 activ = activates the human receptor GPR151 | PathHunter beta-arrestin GPR151 cells, luminescence | 650,000 tested, 1% active | activation, % at 11.2 µM | AID 1508602 | Q8TDV0; in the data active = activation above about 4.9%;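 note: 0% = median of compound wells and 100% = cells with positive control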
Target sequence (Q8TDV0 whole entry, looked up): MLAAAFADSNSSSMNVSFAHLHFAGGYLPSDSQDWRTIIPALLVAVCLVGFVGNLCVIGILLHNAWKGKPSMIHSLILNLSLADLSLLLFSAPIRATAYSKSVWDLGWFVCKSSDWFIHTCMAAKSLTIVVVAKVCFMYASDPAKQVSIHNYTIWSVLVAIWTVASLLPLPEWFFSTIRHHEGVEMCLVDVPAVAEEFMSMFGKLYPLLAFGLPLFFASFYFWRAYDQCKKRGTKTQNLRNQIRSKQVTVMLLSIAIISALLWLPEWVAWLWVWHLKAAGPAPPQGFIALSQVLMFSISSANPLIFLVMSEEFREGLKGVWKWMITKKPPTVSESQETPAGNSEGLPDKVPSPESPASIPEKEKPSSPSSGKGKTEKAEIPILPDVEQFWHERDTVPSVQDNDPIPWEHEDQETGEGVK
TEAD-YAP inh = TEAD-YAP interaction inhibition | AID 1259422 | inhibition, % at 9.12 µM | HEK-TIYL cells, TEAD-Gal4/YAP UAS-luciferase luminescence | 640,000 tested, 1.4% active; in the data active = inhibition above about 32%;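 note: 0% = median of test compound wells and 100% = reference inhibitor wells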
FBW7 act = human FBW7 E3 ligase activation, primary screen | normalized activity (activation), % at 26.1 µM | 650,000 tested, 0.13% active | AlphaScreen FBW7–phospho-cyclin E peptide binding, activator screen | AID 1259310 | Q969H0; in the data active = normalized activity above about 1.9%;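 note: purified mutant Fbw7 with reduced substrate affinity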
MITF confirm = confirmation of human MITF inhibitors; 4,700 tested, 16% active; AID 1259372; inhibition, % at 2.6 µM; shares compounds with MITF inh; AlphaScreen MITF homodimerization, biotin/His-MITF beads;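 active = inhibition above a cutoff derived from the DMSO control wells, cut at about 28% in these data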;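 note: 0% = MITF dimer wells with DMSO only; inhibitors lower the bead chemiluminescence by keeping MITF from dimerizing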
AS interf DR = counter-screen: compounds optically interfering with AlphaScreen; shares compounds with MITF inh; AlphaScreen optical interference counterscreen, cell-free; IC50, µM; 480 tested, 6% active; AID 1259373; call rule not given here
AlphaScreen intf2 = AlphaScreen optical interference, counter-screen. shares compounds with MITF inh. LysRS AlphaScreen counterscreen, signal interference, triplicate. inhibition, % at 2.6 µM. 4,700 tested, 7.6% active;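 active = inhibition above a cutoff derived from the DMSO control wells, cut at about 30% in these data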
The depositor's hits bear a star; . = no result given. This is a sample that favours compounds with a hit; in the whole collection about 3.5% have one here.

SMILES | MITF inh | GPR151 activ | TEAD-YAP inh | FBW7 act | MITF confirm | AlphaScreen intf2 | others
O=C1OC(c2ccc(Cl)cc2)=N/C1=C\C=C\c1ccccc1 | 2.0 | 0.9 | -1.1 | 0.0 | . | .
COc1ccc(C2C(C(=O)Nc3ccc(C)cc3)=C(C)Nc3ncnn32)cc1OC (configuration not stated) | 69.4* | 0.7 | -10.7 | 0.1 | 7.4 | 12.4
O=C(CN1C(=O)CSC1=O)N1CCCC(N2CCN(c3ccccc3)CC2)C1 (configuration not stated) | 9.0 | 2.7 | -0.6 | 0.1 | . | .
CCN1CCN(CCOc2ccc(C(C)=O)cc2)CC1 | 78.0* | 0.1 | 0.1 | -0.1 | 1.0 | 16.1
Cc1cccc(CN2CCN(C3CCC(C)CC3)CC2)c1 (configuration not stated) | 55.4* | 0.8 | -14.5 | -0.1 | 27.9* | 18.2 | AS interf DR=>5.54
Cc1ccccc1CN1CCN(CCOCCO)CC1 | 69.1* | 0.2 | -4.5 | -0.1 | 0.3 | 2.1
Oc1c(C=Nc2ccc(Cl)cc2)sc2ccccc12 | 16.0 | -0.2 | 9.9 | 0.4 | . | .
CCOC(=O)NC(=S)N/N=C/c1ccccn1 | 64.1* | 1.0 | 3.1 | -1.6 | -8.2 | 31.8*
C/C=C/Cn1c(NCC)nc2c1c(=O)[nH]c(=O)n2C | 4.6 | 0.6 | -5.0 | -0.1 | . | .
COc1ccc(N=Cc2c(O)n(C)c(=S)[nH]c2=O)cc1 | 8.7 | 0.6 | 5.2 | 0.1 | . | .
FC(F)(F)c1ccccc1CN1CCN(Cc2ccccc2Br)CC1 | 62.0* | -1.8 | 8.3 | 0.0 | 4.6 | 26.2
COc1ccc(NC(=O)CN(C)CC(=O)Nc2ccccc2SC)cc1 | 74.5* | 2.0 | -2.9 | -0.3 | 3.8 | 12.4
O=C(Nc1ccccc1Cl)C1CCCN(C(=O)NCc2ccccc2)C1 (configuration not stated) | -7.6 | 1.0 | 13.8 | 0.0 | . | .
Oc1ccc(Cl)cc1C1=NOC(O)(C(F)(F)F)C1 (configuration not stated) | -11.3 | -1.7 | -2.1 | 0.0 | . | .
CN(C)CCNCCCOc1ccccc1 | 55.7* | -1.6 | 11.0 | 0.3 | 4.7 | 16.4
CCOC(=O)CC1C(C(=O)OCC)=[N+]([O-])OC1C(=O)OCC (configuration not stated) | 63.8* | 0.5 | 0.1 | 0.0 | 22.2 | 18.9
COc1ccccc1OCCOc1ccc(C=O)cc1 | 5.6 | -1.4 | -2.0 | -0.1 | . | .
FC(F)(F)c1ccc(Cn2cnc3c(NC4CCN(Cc5ccccc5)CC4)nc(Cl)nc32)cc1 | 4.5 | 0.5 | 20.5 | 0.1 | . | .
O=S(=O)(c1ccc(Cl)cc1)N1CCN(Cc2ccccc2C(F)(F)F)CC1 | -2.1 | -0.1 | -12.9 | 0.2 | . | .
CCOC(=O)C1=C(C)N=c2s/c(=C\c3cc(Br)c(OCc4ccccc4)c(OCC)c3)c(=O)n2C1c1ccc(OC)cc1 (configuration not stated) | 7.1 | 0.0 | -0.8 | 0.1 | . | .
CCOc1ccc2cc(-c3csc(Nc4ccc(C)cc4)n3)c(=O)oc2c1 | 12.5 | 2.5 | 3.7 | 0.1 | . | .
Cc1[nH]c2ccc(F)cc2c1CCNC(=O)c1cccc([N+](=O)[O-])c1 | 3.3 | -0.3 | -2.0 | -0.1 | . | .
CC(C)Sc1ccc(-c2ccccc2C=O)cn1 | 113.7* | 0.3 | -0.3 | 0.5 | 6.2 | 7.9
COc1ccc(C(=O)N2CCN(Cc3ccccc3[N+](=O)[O-])CC2)cc1 | 53.9* | -1.4 | 7.5 | 0.3 | -2.5 | -7.1
COC(=O)C1CC(=O)N(Cc2ccccc2)C12CCN(CC1CC1)CC2 (configuration not stated) | 18.2 | -1.8 | 3.6 | 0.1 | . | .
SMILES | MITF inh | GPR151 activ | TEAD-YAP inh | FBW7 act | MITF confirm | AlphaScreen intf2 | others
COc1ccccc1N1CCN(C(=O)CSc2nc3ccccc3c(=O)n2NC(=O)c2ccccc2)CC1 | 75.2* | 0.5 | -5.7 | 0.1 | 6.7 | 13.2
c1ccc2cc(CN3CCSCC3)ccc2c1 | 57.5* | 0.6 | -5.7 | 0.0 | 0.9 | -0.2
COc1ccc(CN(C)CCc2ccccn2)c(OC)c1 | 77.0* | -1.4 | 2.2 | 0.1 | 4.3 | 3.4
COc1ccc(CN2CCN(C3CCC(C)CC3)CC2)c(OC)c1 (configuration not stated) | 69.0* | 0.4 | 7.3 | -0.3 | 4.3 | 15.5
CCCCC(OC(=O)CC1Sc2ccccc2NC1=O)C(=O)NC1CCCC1 (configuration not stated) | -2.9 | 1.9 | -0.5 | -0.1 | . | .
COC(=O)c1c(NC(C)=O)c2c(C)c(C)sc2n1Cc1cccc(OC)c1 | -4.3 | -0.1 | 0.0 | -0.2 | . | .
